Luciferase inh: blocks purified firefly luciferase enzyme activity | purified P. pyralis luciferase, luminescence, biochemical | Potency, µM (doses to about 115 µM), usual class: inhibitors | hit rate 2.5% among 76,000 | AID 1347043; also: nearly all actives have a fitted effect of over 65% in size
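Purified 10nM P. pyralis luciferase with 10uM D-luciferin and 10uM ATP in 50mM Tris acetate pH 7.5, 10mM Mg acetate, 0.01% Tween-20, 0.05% BSA. qHTS titration; luminescence read by CCD imager.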
HEK293 tox: kills HEK 293 cells; HEK 293 viability, ATP luminescence (CellTiter-Glo), 48-72 h; Potency, µM (top dose mostly 115 µM), hits mostly inhibitors; hit rate 6.6% among 94,000; also: nearly all actives have a fitted effect of over 60% in size
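Read-out: CellTiter-Glo ATP luminescence. Cells: HEK 293, 250 cells/well. Exposure: 48 or 72 hr, 37 degree Celsius.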
3T3 cytotox: NIH 3T3 cell cytotoxicity. Potency, µM (doses to about 96.7 µM), most hits filed as inhibitors. hit rate 4.3% among 94,000. NIH 3T3 viability, CellTiter-Glo ATP luminescence, 48-72 h. AID 1345082; also: nearly all actives have a fitted effect of over 55% in size
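Cytotoxicity is measured as loss of cellular ATP: NIH 3T3 cells (400/well) are exposed to compound for 48 or 72 hr at 37 °C, then CellTiter-Glo luminescence is imaged after 10 min at room temperature.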
NPR1 antag: blocks ANP-stimulated signaling of human Npr1 receptor | P16066 | HEK293 hNpr1 GloSensor cGMP, ANP-stimulated luminescence | Potency, µM (highest dose often 46.3 µM), actives largely listed as inhibitors | hit rate 1.6% among 76,000 | AID 1347048; calls by dose curve; also: nearly all actives have a fitted effect of over 60% in size
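HEK293 cells stably expressing human Npr1 and cGMP GloSensor pGS-40F, loaded 2 h with 2% GloSensor reagent, given compound 30 min at room temperature. Luminescence read before and 20 min after 0.1 nM hNppA.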
GPT2 inh: inhibitors of human GPT2 alanine aminotransferase | Q8TD30 | Recombinant GPT2, coupled pyruvate oxidase/HRP Amplex Red fluorescence | Potency, µM (highest dose often 57.7 µM), usual class: inhibitors | hit rate 0.25% among 100,000; also: nearly all actives have a fitted effect of over 60% in size
Target sequence (Q8TD30 whole entry, looked up): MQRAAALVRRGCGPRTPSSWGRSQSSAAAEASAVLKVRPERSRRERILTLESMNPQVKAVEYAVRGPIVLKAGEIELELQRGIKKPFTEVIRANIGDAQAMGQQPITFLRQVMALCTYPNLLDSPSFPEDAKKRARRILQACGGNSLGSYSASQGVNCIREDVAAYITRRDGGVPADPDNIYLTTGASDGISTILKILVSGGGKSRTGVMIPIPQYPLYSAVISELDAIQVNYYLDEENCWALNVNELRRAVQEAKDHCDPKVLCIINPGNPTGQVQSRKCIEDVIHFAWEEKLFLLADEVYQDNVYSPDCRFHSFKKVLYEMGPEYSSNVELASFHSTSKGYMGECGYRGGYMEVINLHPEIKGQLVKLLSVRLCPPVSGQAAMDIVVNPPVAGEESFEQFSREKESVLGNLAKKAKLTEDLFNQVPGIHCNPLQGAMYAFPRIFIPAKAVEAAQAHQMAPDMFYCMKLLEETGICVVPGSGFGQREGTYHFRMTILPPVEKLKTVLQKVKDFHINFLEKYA
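GPT2 10ng/uL, a-KG 250uM, L-Ala 2mM, HEPES pH7.5 + 0.0001% Tween; 30 min RT. Then Amplex mix (PO/HRP/ThPP), 30 min RT dark, fluorescence. AOA 50uM used as positive control.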
Each line names hits and unclear results; the compound was inactive in the other large screens; ! = not active in a repeat. Rows were chosen to be rich in hits. Some 10% of all compounds tested hit in one or more screens of this group. Unless noted, calls follow the shape of the dose curve; as a rule, active = well fitted curve in the direction sought with a large enough effect; inconclusive = small, poorly fitted or top-dose-only effect, or another doubt; inactive = no such curve, though single readings can be large; an effect the other way counts as inactive or inconclusive.

CC1=NS(=O)(=O)N(C)C=C1C(=O)OCc1nc(-c2ccc3c(c2)OCO3)no1	Luciferase inh inconclusive, NPR1 antag 11.2µM
CC(=O)N1CCC(Nc2cc(-c3ccc(Cl)cc3)nc3c(C)noc23)CC1	HEK293 tox inconclusive, 3T3 cytotox inconclusive, GPT2 inh inconclusive
CCN(CC)Cc1cnc2c(C(=O)Nc3ccc(OC)c(OC)c3)cnn2c1	none
CNC(=O)c1cc(C2CC2)nc2onc(C3CCCN3C(=O)Nc3ccc(C)c(F)c3)c12 (configuration not stated)	none (no result: Luciferase inh, NPR1 antag, GPT2 inh)
COc1ccccc1-c1nc2nccc(-c3ccc4c(c3)OCCCO4)n2n1	Luciferase inh inconclusive, HEK293 tox 18µM, 3T3 cytotox inconclusive
COCCn1ccc2c(C3=CCOCC3)nc(-c3cccc(N[S+](C)(=O)[O-])c3)cc21	HEK293 tox inconclusive, 3T3 cytotox 35µM, GPT2 inh inconclusive
CN1CCc2c([nH]c3ccccc23)C12CCN(C(=O)c1ccc(Cn3ccnc3)o1)CC2	HEK293 tox 89µM
O=C(NCc1ccccc1)c1cnc2n1CCN(Cc1ccccc1F)CC2	HEK293 tox 28.2µM, 3T3 cytotox inconclusive
O=C(C1CCCC1)N1CCc2nc(-c3ccc(Cl)cc3)nc(-c3ccccc3)c2C1	Luciferase inh inconclusive, HEK293 tox 17.8µM, 3T3 cytotox inconclusive
Cc1cc(C)cc(NC(=O)N2C[C@@H](F)C[C@H]2C(=O)N2CCc3ccccc3C2)c1	3T3 cytotox inconclusive (no result: Luciferase inh, NPR1 antag)
O=C(Nc1ccc(Cl)cc1)c1nc2c(o1)CCN(Cc1cnc[nH]1)CC2	Luciferase inh 70.8µM, HEK293 tox inconclusive, 3T3 cytotox inconclusive, NPR1 antag inconclusive
CCn1c(C2CCCN(C(=O)Nc3ccccc3F)C2)nn(C)c1=O (configuration not stated)	none (no result: Luciferase inh, NPR1 antag)
CCCC1=Nc2cc(C(=O)NCCCN3CCCCC3CC)ccc2Sc2ccc(C)cc21 (configuration not stated)	HEK293 tox inconclusive, 3T3 cytotox 7.08µM
O=c1cc(N2CCOCC2)oc2c(Nc3ccccc3)nccc12	3T3 cytotox 40µM
O=C(CNC(=O)c1cccc(-c2ccc(C(F)(F)F)cc2)c1)NC1CCCC1	HEK293 tox inconclusive, 3T3 cytotox inconclusive (no result: Luciferase inh, NPR1 antag)
COc1ccc(-c2cc(N3CCC(NC(=O)COc4cccc(C)c4)CC3)n[nH]2)cc1	HEK293 tox inconclusive, 3T3 cytotox 40µM, NPR1 antag inconclusive
O=C(NC1CCCN(c2ccc3nnc(-c4ccccc4)n3n2)C1)c1ccccn1 (configuration not stated)	HEK293 tox 28µM, 3T3 cytotox inconclusive (no result: Luciferase inh, NPR1 antag, GPT2 inh)
c1ccc2c(CN3CCC[C@H]3c3nc(-c4ccc(OC5CCCCC5)nc4)no3)c[nH]c2c1	HEK293 tox 35µM, 3T3 cytotox 32µM
CNC(=O)c1cn2cc(-c3cccc(C(F)(F)F)c3)sc2n1	HEK293 tox 28µM, 3T3 cytotox inconclusive (no result: Luciferase inh, NPR1 antag)
CCn1nccc1C(=O)NCCC1CCN(C(=O)Nc2ccc(C)cc2)CC1	Luciferase inh inconclusive
COc1ccc(Nc2ccnc(N3CCC(NC(=O)c4ccccn4)CC3)n2)cc1	HEK293 tox inconclusive, 3T3 cytotox 40µM (no result: Luciferase inh, NPR1 antag)
CC(=O)N1CCN(c2nccc(Nc3ccccc3F)n2)CC1	HEK293 tox inconclusive (no result: Luciferase inh, NPR1 antag)
O=C(NC1CCCN(c2cc(-c3ccc(Cl)cc3)[nH]n2)C1)c1ccccn1 (configuration not stated)	Luciferase inh 40µM, HEK293 tox 45µM, 3T3 cytotox inconclusive
CC1=NS(=O)(=O)N(C)C=C1C(=O)OCc1nc(-c2ccccc2Cl)no1	HEK293 tox inconclusive
O=C1c2c(nc(COc3cccc(C(F)(F)F)c3)n2Cc2ccccc2)NCCN1CC1CC1	HEK293 tox 50µM, 3T3 cytotox 35µM
O=C(c1cccc2[nH]ccc12)N1CCC(n2cc(-c3nc(-c4ccccc4)no3)nn2)CC1	HEK293 tox 28.2µM, 3T3 cytotox inconclusive, NPR1 antag inconclusive
CC(=O)c1cccc(NC(=O)O[C@@H]2CO[C@H]3[C@@H]2OC[C@@H]3Nc2nccc(-c3cccc(F)c3)n2)c1	Luciferase inh inconclusive, HEK293 tox 35µM, 3T3 cytotox inconclusive, NPR1 antag inconclusive
CCN1c2cc(C(=O)Nc3cccc(OC(F)(F)F)c3)ccc2C(=O)N2CCCCC21 (configuration not stated)	HEK293 tox 25µM, 3T3 cytotox inconclusive
Cc1ccc(OCC(=O)NC2CCN(c3cc(-c4ccccc4)[nH]n3)CC2)cc1	none
COc1ccc(CN2CCC3(CN[S+](=O)([O-])c4ccccc4N3)C2)cc1 (configuration not stated)	none
COc1ccccc1-c1cccc(CN2CCCC(C(=O)NCc3ccc4c(c3)OCO4)C2)c1 (configuration not stated)	HEK293 tox 35.5µM, 3T3 cytotox inconclusive (no result: Luciferase inh, NPR1 antag)
COc1ccccc1-c1ccc(CN2CCC(NC(=O)c3ccc(C(F)(F)F)cc3)C2)cc1 (configuration not stated)	HEK293 tox 25µM, 3T3 cytotox inconclusive (no result: Luciferase inh, NPR1 antag, GPT2 inh)
COc1ccccc1C(=O)NC1CCN(C(=O)c2ccc(-c3ccccc3OC)cc2)CC1	HEK293 tox inconclusive, 3T3 cytotox inconclusive (no result: Luciferase inh, NPR1 antag)
O=C(Nc1cncnc1)C1CCCN1c1nc2ncccc2o1 (configuration not stated)	none (no result: Luciferase inh, NPR1 antag)
O=C(N[C@H]1CCN2C(=O)c3cc(-c4ccc(Cl)cc4)ccc3NC(=O)[C@H]12)c1cccs1	Luciferase inh 11µM, HEK293 tox inconclusive, 3T3 cytotox inconclusive
COc1cccc(N2CCN(c3nc(C(=O)NCc4cccnc4)cs3)CC2)c1	Luciferase inh inconclusive, HEK293 tox 32µM, 3T3 cytotox inconclusive, NPR1 antag 11µM
O=C1Nc2ccc(-c3cccc(C(F)(F)F)c3)cc2C(=O)N2CCN(C(=O)NC3CCCCC3)C[C@H]12	HEK293 tox 35µM, 3T3 cytotox inconclusive
Cn1ccc2c(C(=O)NCc3cccnc3)nc(-c3cccnc3)cc21	3T3 cytotox 25µM
Cc1ccc(CN2CCC3(CC2)COc2ccccc2C(=O)N3)cc1	HEK293 tox 28.2µM, 3T3 cytotox inconclusive
Cc1ccc2nc(NC(=O)Cn3nc4c(cc3=O)CCCCC4)sc2c1	Luciferase inh 35µM, HEK293 tox inconclusive
CN(C)c1ccc(-c2cc(-c3ccc(=O)[nH]c3)c3cncn3c2)cc1	Luciferase inh inconclusive, 3T3 cytotox inconclusive
CCc1noc(-c2cn(C3CCN(C(=O)c4cccc5[nH]ccc45)CC3)nn2)n1	HEK293 tox inconclusive
CC(=O)N1CCCN(Cc2nc(-c3cccc(Oc4ccccc4)c3)oc2C)CC1	HEK293 tox inconclusive, 3T3 cytotox inconclusive
O=C(NC1CCCCC1)N1C2CCC1CN(c1ccc(C(F)(F)F)cc1)C2	HEK293 tox inconclusive, 3T3 cytotox inconclusive (no result: Luciferase inh, NPR1 antag)

Bioassay records deposited in PubChem BioAssay by National Center for Advancing Translational Sciences (NCATS).
